This is a sample that favours compounds with a hit; in the whole collection about 2.3% have one here.
CHRM1 agonist – activates human CHRM1 receptor; P11229; CHO-K1 hM1, Fluo-8 calcium fluorescence, agonist mode; 0% DMSO, 100% acetylcholine EC100; activation, % at 3 µM; 360,000 compounds, 0.33% hits;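 active = activation above the run's mean compound activation plus 3 SD, cut at about 16% in these data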;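 also: peak over basal fluorescence ratio within a 140 s kinetic read after compound addition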
Target sequence (P11229 whole entry, looked up): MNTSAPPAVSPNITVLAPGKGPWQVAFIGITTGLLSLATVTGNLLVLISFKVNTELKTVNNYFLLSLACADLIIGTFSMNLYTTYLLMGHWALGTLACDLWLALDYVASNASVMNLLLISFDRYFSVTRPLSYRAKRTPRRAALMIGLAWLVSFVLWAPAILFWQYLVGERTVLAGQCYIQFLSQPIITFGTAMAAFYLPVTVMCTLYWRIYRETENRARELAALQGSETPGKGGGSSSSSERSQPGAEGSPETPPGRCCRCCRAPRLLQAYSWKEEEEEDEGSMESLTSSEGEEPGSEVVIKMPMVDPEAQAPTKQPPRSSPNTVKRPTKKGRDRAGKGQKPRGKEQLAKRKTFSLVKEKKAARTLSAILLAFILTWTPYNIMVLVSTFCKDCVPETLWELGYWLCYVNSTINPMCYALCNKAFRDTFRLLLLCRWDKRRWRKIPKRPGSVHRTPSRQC
M1 PAM – human CHRM1 positive allosteric modulation; P11229; CHO-K1 hM1, Fluo-8 calcium fluorescence, ACh EC20; 0% = ACh EC20, 100% = maximal ACh; activation, % at 3 µM; 360,000 compounds, 0.088% hits; in the data active = activation above about 19%, passing the limit was not always enough
CHO-K1 Ca PAM – counter-screen for M1 PAMs: effect in parental CHO-K1 cells; AID 602247; 360,000 compounds, 0.02% hits; ATP EC20, Fluo-8 calcium fluorescence; 0% at ATP EC20, 100% at ATP max; activation, % at 3 µM;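 active = activation above the run cutoff, the mean activation of all test compounds plus 3 SD, cut at about 40% in these data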;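 also: peak over basal fluorescence ratio in a 140 s read after ATP addition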
CHO-K1 Ca ag – M1 agonist counterscreen hit in parental CHO-K1 cells; AID 602248; 360,000 compounds, 0.48% hits; Fluo-8 calcium fluorescence; scaled to maximal ATP response, vehicle zero; activation, % at 3 µM; in the data active = activation above about 15%;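 also: untransfected CHO-K1 host cells lacking M1 receptor as counterscreen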
CHRM1 antagonist – blocks human M1 muscarinic receptor | CHO-K1 hM1, Fluo-8 calcium fluorescence, ACh EC80 antagonist | inhibition, % at 3 µM | 360,000 compounds, 1.3% hits | AID 588852;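 active = percent inhibition above its own plate's cutoff, namely the mean of that plate's compound wells plus 3 SD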;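 also: peak over basal fluorescence ratio during 140 s after agonist addition; 0% = ACh EC80 plus DMSO and 100% = DMSO alone without agonist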
CHO-K1 Ca antag – counter-screen for M1 antagonists: effect in parental CHO-K1 cells | inhibition, % at 3 µM | AID 602250 | 360,000 compounds, 0.6% hits | ATP-induced calcium, Fluo-8 fluorescence;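 active = inhibition above a per-plate cutoff, the plate's mean sample inhibition plus 3 SD, cut at about 24% in these data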;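 also: 0% = DMSO plus EC80 ATP and 100% = DMSO alone without ATP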
Starred values were filed as active, the others as inactive.

Results for COc1ccc(-n2nc(C(=O)NCc3ccco3)c3ccccc3c2=O)cc1 ?
CHRM1 agonist: -2.4; M1 PAM: 1.4; CHO-K1 Ca PAM: 13.1; CHO-K1 Ca ag: 0.7; CHRM1 antagonist: -6.5; CHO-K1 Ca antag: -22.4

How did NC(=O)c1ccccc1NC(=O)CN1CCCCCC1 do in these assays?
CHRM1 agonist: -4.4; M1 PAM: 9.6; CHO-K1 Ca PAM: -2.2; CHO-K1 Ca ag: 1.3; CHRM1 antagonist: -11.2; CHO-K1 Ca antag: -1.1

Results for O=C(Nc1ccc(-c2nc3cccnc3s2)cc1)c1ccc(Cl)nc1 ?
CHRM1 agonist: 0.6; M1 PAM: 6.9; CHO-K1 Ca PAM: 6.7; CHO-K1 Ca ag: 20.8*; CHRM1 antagonist: -13.9; CHO-K1 Ca antag: 4.0

What do the screens show for `Cn1c(=O)n(C)c2cc([N+](=O)[O-])c(N3CCN(S(=O)(=O)c4ccc5ccccc5c4)CC3)cc21`?
CHRM1 agonist: -0.3; M1 PAM: 5.4; CHO-K1 Ca PAM: 11.9; CHO-K1 Ca ag: 0.6; CHRM1 antagonist: -3.9; CHO-K1 Ca antag: -14.5

Results for Cc1cc(C(=O)N2CCC2(C)C(=O)NS(=O)(=O)c2ccccc2Cl)nn1C (configuration not stated) ?
CHRM1 agonist: -0.2; M1 PAM: 5.6; CHO-K1 Ca PAM: 26.0; CHO-K1 Ca ag: 0.8; CHRM1 antagonist: -7.8; CHO-K1 Ca antag: 0.6

What do the screens show for `Cn1nnnc1SCC(=O)c1ccc(Br)s1`?
CHRM1 agonist: -5.4; M1 PAM: -3.4; CHO-K1 Ca PAM: -7.9; CHO-K1 Ca ag: -0.3; CHRM1 antagonist: 20.2; CHO-K1 Ca antag: -4.1

How did COc1ccc(-n2nc(C(=O)NCC(=O)Nc3cc(OC)c(OC)c(OC)c3)c3ccccc3c2=O)cc1OC do in these assays?
CHRM1 agonist: 0.1; M1 PAM: -11.4; CHO-K1 Ca PAM: 5.6; CHO-K1 Ca ag: 8.3; CHRM1 antagonist: 30.4*; CHO-K1 Ca antag: 1.3

Results for Cc1nn(C)c(C(=O)N/N=C/c2ccccc2)c1[N+](=O)[O-] ?
CHRM1 agonist: -6.2; M1 PAM: -23.2; CHO-K1 Ca PAM: -5.5; CHO-K1 Ca ag: -0.4; CHRM1 antagonist: 21.3*; CHO-K1 Ca antag: 23.4

Results for O=S(=O)(c1ccc(NC(=S)NCc2cccnc2)cc1)N1CCCCC1 ?
CHRM1 agonist: 3.7; M1 PAM: -16.6; CHO-K1 Ca PAM: -6.2; CHO-K1 Ca ag: 10.0; CHRM1 antagonist: 44.0*; CHO-K1 Ca antag: 3.0

How did Cc1ccc(NC(=O)CN2C(=O)NC(C)(c3ccc(Cl)cc3)C2=O)cc1 (configuration not stated) do in these assays?
CHRM1 agonist: 18.4*; M1 PAM: 14.7; CHO-K1 Ca PAM: -8.4; CHO-K1 Ca ag: 6.0; CHRM1 antagonist: -2.1; CHO-K1 Ca antag: 6.3

How did Cc1c(C(=O)NC(=S)Nc2ccc(NC(=O)c3cccs3)cc2)cccc1[N+](=O)[O-] do in these assays?
CHRM1 agonist: 1.6; M1 PAM: -14.8; CHO-K1 Ca PAM: 9.4; CHO-K1 Ca ag: 6.0; CHRM1 antagonist: 33.2*; CHO-K1 Ca antag: 1.6

How did CCOC(=O)N1CCC(NC(=O)c2ccccc2C(=O)O)CC1 do in these assays?
CHRM1 agonist: -2.6; M1 PAM: -4.9; CHO-K1 Ca PAM: -20.0; CHO-K1 Ca ag: 0.0; CHRM1 antagonist: 11.4; CHO-K1 Ca antag: 11.7

What do the screens show for `Cc1ccc(/C=C2\CCC3=C2OC(N)=C(C#N)C3c2ccc(C)cc2)cc1` (configuration not stated)?
CHRM1 agonist: 26.7*; M1 PAM: -11.9; CHO-K1 Ca PAM: -12.3; CHO-K1 Ca ag: 15.7*; CHRM1 antagonist: 49.8*; CHO-K1 Ca antag: 34.7*

What do the screens show for `CCc1cccc(C)c1NS(=O)(=O)Cc1ccccc1`?
CHRM1 agonist: -2.2; M1 PAM: -4.7; CHO-K1 Ca PAM: -12.9; CHO-K1 Ca ag: 0.1; CHRM1 antagonist: 11.2; CHO-K1 Ca antag: 3.5

What do the screens show for `O=c1cc(C(F)(F)F)[nH]c2c(OC(F)(F)F)cccc12`?
CHRM1 agonist: 5.7; M1 PAM: -0.6; CHO-K1 Ca PAM: -16.8; CHO-K1 Ca ag: 9.7; CHRM1 antagonist: -1.4; CHO-K1 Ca antag: -1.1

How did COC(=O)CCn1c(C)cc(C(=O)COc2ccccc2C(N)=O)c1C do in these assays?
CHRM1 agonist: -0.3; M1 PAM: -9.3; CHO-K1 Ca PAM: 6.3; CHO-K1 Ca ag: 17.6*; CHRM1 antagonist: 16.0; CHO-K1 Ca antag: 4.2

Results for O=C(COc1ccc(C(=O)c2ccccc2)cc1)Nc1cccnc1 ?
CHRM1 agonist: -1.5; M1 PAM: -14.3; CHO-K1 Ca PAM: -4.2; CHO-K1 Ca ag: 19.5*; CHRM1 antagonist: 24.8; CHO-K1 Ca antag: 18.5

What do the screens show for `COc1ccc(NC(=O)c2cccc(N3C(=O)C4C5C=CC(C6CC56)C4C3=O)c2)cc1` (configuration not stated)?
CHRM1 agonist: 4.5; M1 PAM: -14.7; CHO-K1 Ca PAM: -18.7; CHO-K1 Ca ag: 15.4*; CHRM1 antagonist: 19.9; CHO-K1 Ca antag: 7.8

How did N/C(=N/OC(=O)c1ccc(Cl)cc1)c1ncc([N+](=O)[O-])s1 do in these assays?
CHRM1 agonist: 1.6; M1 PAM: 20.2; CHO-K1 Ca PAM: -24.9; CHO-K1 Ca ag: -0.3; CHRM1 antagonist: -27.2; CHO-K1 Ca antag: 29.2*

What do the screens show for `CN(C)[C@H]1CCN([C@H]2CS(=O)(=O)N[C@@H]2COCc2ccccc2)C1`?
CHRM1 agonist: -9.6; M1 PAM: 10.7; CHO-K1 Ca PAM: 20.8; CHO-K1 Ca ag: 0.6; CHRM1 antagonist: -12.6; CHO-K1 Ca antag: 10.9

Results for CCc1nc2ccc(C(=O)Nc3cccc(OCC(=O)N(C)C)c3)cn2c1N(CC)CCOC ?
CHRM1 agonist: -2.7; M1 PAM: 2.1; CHO-K1 Ca PAM: -8.0; CHO-K1 Ca ag: 2.6; CHRM1 antagonist: -11.0; CHO-K1 Ca antag: 11.7

How did O=C(COC(=O)Cc1c[nH]c2ccccc12)NC1CCS(=O)(=O)C1 (configuration not stated) do in these assays?
CHRM1 agonist: -1.7; M1 PAM: -8.4; CHO-K1 Ca PAM: -20.9; CHO-K1 Ca ag: -0.1; CHRM1 antagonist: 27.2*; CHO-K1 Ca antag: 9.7

How did COc1cc(CNc2ncnc3c2ncn3[C@H]2CN(Cc3ccncc3)C[C@@H](CO)O2)cc(OC)c1OC do in these assays?
CHRM1 agonist: -2.4; M1 PAM: 9.1; CHO-K1 Ca PAM: 7.9; CHO-K1 Ca ag: 0.0; CHRM1 antagonist: -16.1; CHO-K1 Ca antag: -9.1

What do the screens show for `Cc1ccc2c3c(cccc13)-c1ccccc1C2=O`?
CHRM1 agonist: -7.5; M1 PAM: 1.1; CHO-K1 Ca PAM: 11.8; CHO-K1 Ca ag: 1.0; CHRM1 antagonist: -1.5; CHO-K1 Ca antag: -9.7

Results for CN(c1cccc(NC(=O)Nc2cccc(Cl)c2)c1)S(C)(=O)=O ?
CHRM1 agonist: 9.9; M1 PAM: -12.3; CHO-K1 Ca PAM: 1.3; CHO-K1 Ca ag: 18.2*; CHRM1 antagonist: 14.3; CHO-K1 Ca antag: 20.5
